In publication PMC7819943, “Rice protein-binding microarrays: a tool to detect cis-acting elements near promoter regions in rice”:
The full ranking holds about 39,000 sequences; the median of “fluorescence intensity (a.u.)” is about 4,300, and the highest 2% start at about 39,000. Only a selection was taken, and the highest values are over-represented in it overall.

What follows are sequences tested against T1, OsSMF1 (Oryza sativa, UniProt Q6ZLB0 1-436) (assay: protein-binding microarray (RPBM); PBS, 2% BSA, 51.3 ng/ul salmon testes DNA, 50 uM zinc acetate, 200 nM TF, 25 C, 1 h; high values mean tight binding). Settings: protein: recombinant; tags: N-terminal polyhistidine and DsRed monomer fusion (pET32a); chain copies: 2; label: CyDye5-dUTP incorporated in the synthesized complementary strand; 3' TTTTT single-stranded linker to array surface; dsDNA, one strand shown.
T1 sequence: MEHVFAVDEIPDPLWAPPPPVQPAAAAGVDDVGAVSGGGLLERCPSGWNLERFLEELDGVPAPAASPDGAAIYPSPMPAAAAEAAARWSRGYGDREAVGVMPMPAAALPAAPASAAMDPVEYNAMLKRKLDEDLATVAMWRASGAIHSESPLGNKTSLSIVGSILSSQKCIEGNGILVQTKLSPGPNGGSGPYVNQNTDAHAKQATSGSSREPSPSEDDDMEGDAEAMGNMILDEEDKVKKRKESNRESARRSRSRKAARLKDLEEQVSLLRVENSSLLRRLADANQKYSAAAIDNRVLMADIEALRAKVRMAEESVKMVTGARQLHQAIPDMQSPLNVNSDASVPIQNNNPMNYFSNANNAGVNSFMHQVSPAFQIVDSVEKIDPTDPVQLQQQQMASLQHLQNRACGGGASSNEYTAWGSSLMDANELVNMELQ
How it was run: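 Using Ni–NTA, transcription factors fused N-terminally to polyhistidine and DsRed were purified after expression in E. coli BL21-CodonPlus. These were incubated at 200 nM with a blocked, double-stranded custom Agilent array for 1 h at 25 °C in a buffer containing 50 µM zinc acetate, and the array was washed. The binding signal is per-feature fluorescence intensity (arbitrary units) on an Axon 4000B scanner.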

Row | Sequence | binding signal
1 | GGCGGCACAGGTCGCCGTCGTCGCCACCGACGCGGCGTCGCGGAGTCACCTAGTGCAG | 3730 fluorescence intensity (a.u.)
2 | AATGAAATTAAACACACCCAACAAAATAAAAGACCAAACCCGGAGTCACCTAGTGCAG | 3140 fluorescence intensity (a.u.)
3 | TCCAGGGAGCCGCGGTGGCATATGTTGCTGACATGTTTTCCGGAGTCACCTAGTGCAG | 5340 fluorescence intensity (a.u.)
4 | AAATGTAGTTGTAAAATCCACAAAATAGTCTAGTCAGAAGCGGAGTCACCTAGTGCAG | 3340 fluorescence intensity (a.u.)
5 | TCTCAACCCTCAGGTAATCTACTGCTGCGCGTGGTGAATCCGGAGTCACCTAGTGCAG | 4080 fluorescence intensity (a.u.)
6 | CTCCACACAGACACACATCCCACCCCACCCACATACACACCGGAGTCACCTAGTGCAG | 3610 fluorescence intensity (a.u.)
7 | AGTTCCTAATATTTCTCAATGTATATATGTACTCATTCCTCGGAGTCACCTAGTGCAG | 3800 fluorescence intensity (a.u.)
8 | AGAGCGATCTGATCGACCGAGTTGTGTCATGCCGTACTACCGGAGTCACCTAGTGCAG | 4330 fluorescence intensity (a.u.)
9 | TTGGGCGGCGGTGCGGGGAGGCTGAGGGGCGGCGCCGGCGCGGAGTCACCTAGTGCAG | 3580 fluorescence intensity (a.u.)
10 | CAGAAGCGTCTACATACAATAGGATTGGGGCCTGCAAATCCGGAGTCACCTAGTGCAG | 55500 fluorescence intensity (a.u.)
11 | GTTACGACAAGTGCCACAAACCAGCAGAAGCAAAGGTAGACGGAGTCACCTAGTGCAG | 47900 fluorescence intensity (a.u.)
12 | TGGCCGGAATCACACGCACAAGGTGCTGCGTCACCTATAACGGAGTCACCTAGTGCAG | 9040 fluorescence intensity (a.u.)
13 | TCACCCTGTCCTCGTCACGTCCCATTTTACATCCACCACCCGGAGTCACCTAGTGCAG | 6570 fluorescence intensity (a.u.)
14 | ACTACACCGTCGCAGCGCACCCACGTGACACGCAGCCACACGGAGTCACCTAGTGCAG | 4730 fluorescence intensity (a.u.)
15 | AACCTCCATCTCCCGCCCAGTGCCGCCGCGCCACGTCACCCGGAGTCACCTAGTGCAG | 39100 fluorescence intensity (a.u.)
16 | GTAAATTTCATAAAATCCCACGTATTATGATTCAAATTGCCGGAGTCACCTAGTGCAG | 5110 fluorescence intensity (a.u.)
17 | AGTTTGCTGCCCACTTCAGTAGGTTACAATACAATTATACCGGAGTCACCTAGTGCAG | 65300 fluorescence intensity (a.u.)
18 | CCCACCATTGCCGCCGTGTCCGGCAACCTAACGAACCTCGCGGAGTCACCTAGTGCAG | 4100 fluorescence intensity (a.u.)
19 | CGAATTTGCTACCCCATTTCACAAATCAAAAGTGCAAAGCCGGAGTCACCTAGTGCAG | 29200 fluorescence intensity (a.u.)
20 | GGGCGGCGACGACGGTCACGGCGGACAAGGGCGGCGGCAACGGAGTCACCTAGTGCAG | 3160 fluorescence intensity (a.u.)
21 | CATTCCCTCCTCCTCCTCCTCCTCCTCCTGAATCCCTCCTCGGAGTCACCTAGTGCAG | 3380 fluorescence intensity (a.u.)
22 | ATCTAGCGACGAGAAGAGAGGAAGGGAGGGAGGCGTCACGCGGAGTCACCTAGTGCAG | 3830 fluorescence intensity (a.u.)
23 | CTAATATATTGACGTGTAATTCTTTTGTGTGTTTGTGAAACGGAGTCACCTAGTGCAG | 6530 fluorescence intensity (a.u.)

Row | Sequence | binding signal
24 | ATTAATAGCAGTGACGTCTTGCACATACTGTATGAGTCATCGGAGTCACCTAGTGCAG | 11000 fluorescence intensity (a.u.)
25 | ACCAGCCACGTAGGCGCCACGTCAGCTAAAACCGCCTTCACGGAGTCACCTAGTGCAG | 19900 fluorescence intensity (a.u.)
26 | GCAGTAGACACGACGTACTTGTCAATGGTGAGGCATTTATCGGAGTCACCTAGTGCAG | 3350 fluorescence intensity (a.u.)
27 | CGAATAAGCCCTTAATGTGTACGTTATTTGGTTTATCCACCGGAGTCACCTAGTGCAG | 3240 fluorescence intensity (a.u.)
28 | ATAAAGAATATGTAGAATTGGAACTATGCTAAGAGAAGAGCGGAGTCACCTAGTGCAG | 3280 fluorescence intensity (a.u.)
29 | AAACACGCGGCATGGCGTGCCGCGATGCAGTCGGAGATGGCGGAGTCACCTAGTGCAG | 48600 fluorescence intensity (a.u.)
30 | CAGGAATTGAACTATTAAGATCCATTATGTTGCTCTAAAACGGAGTCACCTAGTGCAG | 3310 fluorescence intensity (a.u.)
31 | AGCAGGAGAAGGGACCGAGAGAAGAGTCGCAGAGAGAGAGCGGAGTCACCTAGTGCAG | 3660 fluorescence intensity (a.u.)
32 | GGCCAGTTCTCTTCCACGTGGAGGCGGCCTCTCACAGCCGCGGAGTCACCTAGTGCAG | 10300 fluorescence intensity (a.u.)
33 | TGATGCTACAATAAACATTTACTAATGACGGATTAATTAGCGGAGTCACCTAGTGCAG | 3430 fluorescence intensity (a.u.)
34 | GCACATCTTCCTTAATTGCCAAAAGAGTAAATTTCACGAACGGAGTCACCTAGTGCAG | 43300 fluorescence intensity (a.u.)
35 | AATGGACCACCGTTAGTCCACCAGTCAGCCAACCAATGGCCGGAGTCACCTAGTGCAG | 3360 fluorescence intensity (a.u.)
36 | GCCGCCGCCGCCGCCGCCGCTGACGAGGAGCAGAAGGTGGCGGAGTCACCTAGTGCAG | 4310 fluorescence intensity (a.u.)
37 | ACCACGACCACCACAACACCACCACCTCTTCTCCTAGTCACGGAGTCACCTAGTGCAG | 3570 fluorescence intensity (a.u.)
38 | GCTCGAATTGCCACGTAAGCGCCACGTCAATGCCACGTCACGGAGTCACCTAGTGCAG | 65500 fluorescence intensity (a.u.)
39 | AAATGTCTCCCAAAACCTCAAAATTGAGTTCCATTATGAACGGAGTCACCTAGTGCAG | 61600 fluorescence intensity (a.u.)
40 | TAACTTTGGAACAGGCTGATAAGGGTGGATCCTGCGGTTGCGGAGTCACCTAGTGCAG | 3440 fluorescence intensity (a.u.)
41 | GACGATCAAGATCGACACGACCAACGTGGCATGTTGCGTACGGAGTCACCTAGTGCAG | 9470 fluorescence intensity (a.u.)
42 | TTACGAGACGAATCTTTTAAGACTAATTGCTCCATGATTTCGGAGTCACCTAGTGCAG | 3280 fluorescence intensity (a.u.)
43 | CCCTGCGCTGCCACGCGGCCGGCATCCGCCAAAGCAACAGCGGAGTCACCTAGTGCAG | 4880 fluorescence intensity (a.u.)
44 | GGGCGGAGCTGGTGCGGAGGGTGGCGTGGCAGCTCGAGGACGGAGTCACCTAGTGCAG | 5260 fluorescence intensity (a.u.)
45 | TGTTCCAACCCGCTCCGTGTGCTGACGTGGCATGACATGGCGGAGTCACCTAGTGCAG | 44900 fluorescence intensity (a.u.)
